Screening data from PubChem.
TDP1 cell noCPT: qHTS for Inhibitors of human tyrosyl-DNA phosphodiesterase 1 (TDP1): qHTS in cells in absence of CPT; 420,000 tested, 15% active; DT40 Tdp1-/- hTDP1 cells, no CPT, ATP luminescence, 48 h; Potency, µM (series often up to 46.2 µM), for inactives: at the highest dose activity change, negative = growth inhibition, actives largely listed as inhibitors; further: potency means the concentration at half of the fitted maximal effect; nearly all actives have a fitted effect of over 55% in size
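A cellular qHTS used chicken DT40 cells lacking endogenous Tdp1 but carrying stably transfected human TDP1. Compounds were applied without camptothecin, and cell growth kinetics were judged by ATP-dependent luminescence after ≥48 hr.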
TDP1 cell CPT: DT40-hTDP1 cell growth loss with CPT; chicken DT40 Tdp1-/-;hTDP1 cells + 20 nM CPT, ATP luminescence, 48 h; Potency, µM (doses to about 46.2 µM), inactives show top-dose activity change, negative = growth inhibition, hits mostly inhibitors; 420,000 tested, 12% active; further: potency means the concentration at half of the fitted maximal effect; nearly all actives have a fitted effect of over 55% in size
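Cell growth measured by CellTiter-Glo luminescence after a minimum 48 h, 37 C compound exposure with 20 nM CPT in Tdp1-knockout DT40 cells stably expressing hTDP1, seeded 400/well; qHTS titration format.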
ELG1 DNA repair: ELG1-dependent DNA repair inhibition; HEK293T ELG1-luciferase reporter, luminescence, 16 h; DNA damage induced by 5-fluorouridine; Potency, µM (series often up to 46.1 µM), for inactives: at the highest dose activity change, negative = inhibition, actives largely listed as inhibitors; 330,000 tested, 2.3% active; AID 504467; further: potency means the concentration at half of the fitted maximal effect; nearly all actives have a fitted effect of over 55% in size
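Luminescence from the luciferase reporter, measured 30 min after ONE-Glo reagent at room temperature, was the read-out. Beforehand, 2,000 cells per well were exposed for 16 hr at 37 °C to 5-fluorouridine together with compound or vehicle.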
TDP1 inh: inhibitors of human tyrosyl-DNA phosphodiesterase TDP1; Q9NUW8; 350,000 tested, 0.28% active; Potency, µM (titrated, usually from 130 µM), inactives show at the top dose activity change, negative = inhibition, usual class: inhibitors; recombinant TDP1, AlphaScreen DNA substrate cleavage; further: potency means the concentration at half of the fitted maximal effect; nearly all actives have a fitted effect of over 40% in size
Target sequence (Q9NUW8 whole entry, looked up): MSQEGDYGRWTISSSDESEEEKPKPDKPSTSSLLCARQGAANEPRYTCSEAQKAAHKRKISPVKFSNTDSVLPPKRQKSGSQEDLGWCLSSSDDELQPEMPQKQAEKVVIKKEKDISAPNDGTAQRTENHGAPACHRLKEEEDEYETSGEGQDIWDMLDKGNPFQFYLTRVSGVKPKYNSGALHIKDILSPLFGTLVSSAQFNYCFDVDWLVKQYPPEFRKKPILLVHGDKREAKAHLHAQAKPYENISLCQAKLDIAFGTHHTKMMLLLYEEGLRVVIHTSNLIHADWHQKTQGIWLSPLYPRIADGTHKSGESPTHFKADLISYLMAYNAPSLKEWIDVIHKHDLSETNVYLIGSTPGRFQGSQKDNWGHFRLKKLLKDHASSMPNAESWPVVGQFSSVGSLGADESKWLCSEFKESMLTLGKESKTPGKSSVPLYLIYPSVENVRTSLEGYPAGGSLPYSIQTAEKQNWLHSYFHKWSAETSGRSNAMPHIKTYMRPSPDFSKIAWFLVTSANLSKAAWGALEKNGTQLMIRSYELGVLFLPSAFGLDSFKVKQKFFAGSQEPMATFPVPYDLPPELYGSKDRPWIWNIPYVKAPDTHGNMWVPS
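Signal: AlphaScreen proximity between streptavidin donor and anti-FITC acceptor beads on intact substrate. Reaction: Tdp1 1 nM, substrate 15 nM final, 5 min RT after 15 min compound preincubation.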
Giardia kill: kills Giardia lamblia; Giardia lamblia trophozoite viability; 340,000 tested, 0.15% active; activity change, % at 7.66 µM, hits read low; in the data active means activity change below about -80%; inconclusive means between about -30% and that limit;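 further: parasites exposed to compound for two days anaerobically before the ATP read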
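Trophozoite viability was measured as ATP-dependent luminescence, read 15-30 min after reagent addition. Before that, parasites at 100 cells/well were exposed to compounds for 48 h, anaerobically, at 37 deg C.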
IL-1B inflam inh: inflammasome signaling inhibition, IL-1 beta readout | THP-1 LPS/ATP IL-1B secretion, AlphaLISA, 16 h; stronger effect = lower value | activity change, % at 57.5 µM | 360,000 tested, 4.7% active; in the data active means activity change below about -50%; inconclusive means mostly about -30% to -49%
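Secreted IL-1B measured by AlphaLISA bead assay after 16 h compound exposure of THP-1 cells; compounds (final up to 57.5 uM) added 1 h before LPS (250 ng/mL) and ATP (1.25 mM) stimulation; lower signal means less secretion.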
* hit, by the source's call; ? = inconclusive; . = no result given; ! = not confirmed by another sample; [ ] = another dose, or the depositor's remark. Hits are enriched below; roughly 19% of the tested compounds scored in any of these assays. Unless noted, the call rests on the fitted dose curve; in most records, active means well fitted curve in the direction sought with a large enough effect; inconclusive means small, poorly fitted or top-dose-only effect, or another doubt; inactive means no such curve, though single readings can be large; an effect the other way counts as inactive or inconclusive. On the % scale 0 is the no-effect control and ±100 the full control effect.

SMILES	TDP1 cell noCPT	TDP1 cell CPT	ELG1 DNA repair	TDP1 inh	Giardia kill	IL-1B inflam inh
Cc1nn(Cc2ccc(Cl)cc2)c(C)c1NC(=O)c1cc(C(C)C)on1	14.6µM*	20.6µM*	?	10.6%	-18.0	13.3
C=CCN1C=C2C(=O)C(C)(OC(=O)c3ccc(OC)cc3)C(=O)C(c3ccco3)=C2C=C1CCCC (centres undefined)	-3.7%	13µM*	0.7%	5.9%[12.3 µM]	-4.0	21.6
O=C(NNC(=S)Nc1cccc(C(F)(F)F)c1)c1ccc(Cl)cc1Cl	25.9µM*	?	-11.6%	8.2%	-11.3	-52.2*
COc1cc(=O)n2c(c1C(=O)NC(C)c1ccco1)CCN(Cc1ccc3nsnc3c1)CC2 (centres undefined)	4.9%	2.7%	.	.	.	.
Cc1ccc(S(=O)(=O)NCC(Nc2cccc(Cl)c2)c2ccccc2)cc1 (centres undefined)	?	18.4µM*	.	1.9%	.	.
CC1=CC(C)(C)N(C(=O)CSc2nnc(-c3ccc(C)cc3)o2)c2ccc(C)cc21	18.4µM*	?	-9.2%	0.9%	5.9	5.3
Cc1ccc(N2C(=O)CS(=O)(=O)C23C(=O)N(Cc2cccc(F)c2)c2ccccc23)cc1Cl (centres undefined)	23.1µM*	23.1µM*	.	2.7%	.	.
CCOC(=O)C1(C)CCCCCN1C(=O)c1ccccc1F (centres undefined)	-23.0%	-15.9%	.	.	.	0.8
CC1=C(C(=O)Nc2ccccc2F)C(c2ccsc2)C2=C(CC(c3ccccc3)CC2=O)N1 (centres undefined)	25.9µM*	25.9µM*	?	0.0%	2.8	-17.7
COc1ccc(Br)cc1C(=O)N/N=C/c1cccnc1	11.9%	12.1%	3.4%	.	-23.9	3.1
CCOc1ccccc1/C=N/Nc1ccnc(=O)[nH]1	2.91µM*	5.17µM*	25.3%	.	-3.1	32.7
Cc1ccccc1OCC(O)CN1CCN(CC(O)COc2ccccc2C)C(C)C1 (centres undefined)	16.4µM*	?	-16.0%	.	4.6	-63.1*
Cc1cc(C)n(S(=O)(=O)c2cc(C(=O)O)c(Cl)cc2Cl)n1	?	-0.9%	-1.4%	4.1%	0.3	9.3
COc1cccc(NC(=S)N/N=C2\CC(C)(C)Oc3ccc(O)cc32)c1	?	?	?	6.9%	-14.6	-28.2
COc1ccc(Oc2ncc3nc(CCc4ccccc4)c(=O)n(CCC#N)c3n2)cc1	23.1µM*	?	.	.	.	.
COc1ccc(NC(=O)C2=NN(c3ccccc3)C(=O)CC2)cn1	-21.2%	?	-1.0%	0.5%	-8.9	-0.6
Oc1ccc(/C=N/n2c(COc3ccccc3)n[nH]c2=S)cc1O	?	?	-18.2%	.	1.0	102.6
Cc1c(Cl)cccc1-c1ccc(CNCCSc2nnnn2-c2ccccc2)o1	-0.1%	-5.1%	.	2.3%	.	.
Cc1cc2nc3s/c(=C/c4ccc(-c5ccccc5C(=O)O)o4)c(=O)n3c2cc1C	?	?	2.0%	.	-4.0	22.5
COc1ccc(C(c2nnnn2-c2ccc(OC)cc2)N2CCN(C/C=C/c3ccccc3)CC2)cc1 (centres undefined)	?	?	.	.	.	-52.9*
COc1cccc(CNC(=O)CS(=O)(=O)Cc2nc(-c3ccc(C)cc3)oc2C)c1OC	-17.6%	2.4%	7.6%	.	-8.0	-14.7
CC(C)c1onc(C(=O)N2CCCCC2)c1[N+](=O)[O-]	?	-18.8%	-1.1%	0.0%	1.7	-65.2*
COc1ccccc1C(=O)Nc1ccccc1OCc1cc(=O)n2ccccc2n1	?	?	.	2.7%	.	.
CCN(CC)CCn1c(-c2ccccc2)nc2c(NC3CCCCC3)nc(C)nc21	.	.	.	5.7%	.	.
Cc1cccc2c(N3CCCC3)nc(CNS(=O)(=O)c3ccccc3F)nc12	?	2.0%[9.04 µM]	.	.	.	.
SMILES	TDP1 cell noCPT	TDP1 cell CPT	ELG1 DNA repair	TDP1 inh	Giardia kill	IL-1B inflam inh
Cc1cc(N2CCN(S(=O)(=O)c3ccccc3)CC2)c2ccccc2n1	18.4µM*	16.4µM*	?	4.1%	14.0	-15.3
CC(C)CSc1nnc(-c2ccccc2)c(-c2ccccc2)n1	?	-22.7%	.	.	.	.
CCC12CN3CC(CC)(CN(C1)C3c1ccc([N+](=O)[O-])o1)C2=O (centres undefined)	-9.3%	3.3%	3.8%	-2.4%	-85.8*	11.8
COc1ccc(OC)c(NC(=O)C2CCCN(S(=O)(=O)c3cccc4nonc34)C2)c1 (centres undefined)	-23.5%	-9.4%	?	1.8%	5.6	43.7
CCOC(=O)c1sc(Nc2nc(C)cc(OC)n2)nc1C	13µM*	?	-19.8%	6.2%	-1.5	72.4
CC(=O)c1ccc(S(=O)(=O)N2CCN(C(C)C(=O)N(C)Cc3ccccc3)CC2)cc1 (centres undefined)	?	?	-11.9%	0.7%	9.4	9.0
Cc1c(Cl)cccc1NC(c1ccc(F)cc1)c1nnc(-c2ccccc2)o1 (centres undefined)	23.1µM*	?	.	4.5%	.	.
COc1ccc(OC)c(NCc2cccn2-c2nnc(N3CCC(C)CC3)s2)c1	2.59µM*	2.91µM*	.	6.6%	-7.9	.
O=C(CSc1nc2ccccc2s1)NC(=O)NCc1ccco1	0.9%	-0.1%	0.0%	-9.6%	0.2	28.7
COc1ccc(CCNC(=O)Cn2nnc(-c3ccc(Cl)cc3)n2)cc1OC	-1.1%	8.2%	.	4.7%	.	.
CCCC1=Nc2cc(C(=O)NCCc3ccccc3)ccc2Sc2ccc(C)cc21	6.51µM*	4.61µM*	.	0.0%	.	.
O=C(c1ccccc1)C(CCC(CN1CCOCC1)C(=O)c1ccccc1)CN1CCOCC1 (centres undefined)	1.46µM*	0.731µM*	?	5.1%	4.2	-117.5*
O=C(Oc1ccc(NC2=C(Cl)C(=O)c3ccccc3C2=O)cc1)c1ccc([N+](=O)[O-])cc1	7.31µM*	8.2µM*	?	2.7%	-12.4	3.5
CN1CCN(c2ncnc3ccc(-c4ccccc4Cl)cc23)CC1	20.6µM*	16.4µM*	.	.	.	.
O=C(OCn1nnc2ccccc2c1=O)c1cccc(S(=O)(=O)N2CCOCC2)c1	-2.3%	-19.9%	0.1%	-3.3%	-0.9	9.9
CC(C)(C)OC(=O)N1CCC(NC(=O)c2[nH]cnc2C(=O)Nc2ccc(Br)cc2F)CC1	18.4µM*	20.6µM*	.	.	.	2.3
CCN1CCCC1CN(Cc1cc2cc(C)ccc2[nH]c1=O)C(=O)Nc1ccccc1OC (centres undefined)	20.6µM*	?	?	0.0%	-6.5	-12.2
c1cncc(-c2cncnc2NCc2cccs2)c1	-9.5%	9.1%	.	.	.	.
